Screening results deposited in PubChem BioAssay by several laboratories.
FAS TE block: blocks the thioesterase domain of human fatty acid synthase | P49327 | inhibition, % at 15 µM | 360,000 compounds, 0.67% hits | recombinant FAS-TE, OMFH fluorogenic substrate, fluorescence endpoint | AID 602261;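 active = compounds whose normalised, plate-corrected inhibition of enzyme fluorescence in the single-dose primary screen is 50% or more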;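 note: 0% = DMSO with enzyme and 100% = substrate without enzyme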
rCAG RNA binder: binds r(CAG) RNA repeats | inhibition, % at 3 µM | r(CAG) RNA repeat, TO-PRO-1 dye displacement fluorescence | 370,000 compounds, 1.3% hits;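 active = inhibition above the plate cutoff, the mean of all test compounds on that plate plus 3 SD, cut at about 35% in these data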;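 note: 0% = DMSO alone and 100% = 100 µM mitoxantrone as full dye displacement; higher means more dye released from RNA so lower well fluorescence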
Myeloid diff MLP: myeloid differentiation induction | calls only at 10 µM | 360,000 compounds, 1% hits | ER-HoxA9 myeloid progenitors, lysozyme-GFP differentiation, flow cytometry | AID 624256;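 active = normalized GFP-positive differentiation at or above the plate's own cutoff, the solvent-only control mean plus 3 SD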;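 note: cells exposed to compound for four days before flow analysis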
NR3A LBD binder: modulates the human NR3A ligand-binding domain; NR3A LBD differential scanning fluorimetry, Tm shift; 0% = protein alone, 100% = glycine-bound protein; Tm shift relative to glycine control, % at 25 µM; 340,000 compounds, 2.5% hits; AID 1259313;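 active = melting temperature shift of at least 10% of the positive control shift, at one fixed dose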
MPTP inh: inhibitors of mitochondrial permeability transition pore | inhibition, % at 10 µM | 360,000 compounds, 1.4% hits | isolated mouse mitochondria, Ca2+ swelling absorbance, 30 min;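 active = inhibition of 50% or more, scaled per plate between neutral and stimulator controls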;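 note: 0% = DMSO wells given calcium and 100% = 1 mM EGTA wells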
rCAG bind conf: r(CAG) RNA repeat binding, confirmation. shares compounds with rCAG RNA binder. TO-PRO-1 dye displacement fluorescence. inhibition, % at 3 µM. 4,300 compounds, 70% hits. AID 652065;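 active = inhibition above a per-plate cutoff, the mean inhibition of sample wells plus 3 SD, cut at about 35% in these data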;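 note: loss of TO-PRO-1 fluorescence as compound displaces dye from 1x1 AA loop RNA; 0% = DMSO only wells and 100% = 100 µM mitoxantrone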
DNA CAG counter: counter-screen for rCAG RNA binders: DNA CAG dye complex inhibitors | shares compounds with rCAG RNA binder | d(CAG) DNA oligo TO-PRO-1 dye displacement, fluorescence | inhibition, % at 3 µM | 4,300 compounds, 94% hits | AID 652068;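 active = inhibition above its plate's cutoff, the mean test-well inhibition plus 3 SD, cut at about 4.8% in these data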;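 note: 0% = DNA dye mix with DMSO and 100% = 100 µM mitoxantrone; hits displace the dye from DNA and so lower well fluorescence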
* = called active by the depositor; i = inactive; ? = inconclusive; nt = no result given; + = active, no number. Shown are actives, neighbours in structure and some others; about 5.7% of the full set was active somewhere.

SMILES	FAS TE block	rCAG RNA binder	Myeloid diff MLP	NR3A LBD binder	MPTP inh	rCAG bind conf	DNA CAG counter
COc1ccc(Cl)cc1NC(=O)CSc1sc2c(O)cc(=O)[nH]c2c1C#N	-2	55*	i	-3	0	31	16*
CC(=O)Nc1cc(-c2ccccc2)nn1Cc1ccc(Cl)cc1	7	1	i	0	3	nt	nt
CC(C)Oc1cccc(C(=O)C2CCCN(Cc3cnc(N4CCOCC4)s3)C2)c1 (configuration not stated)	-7	-9	i	0	-1	nt	nt
C[C@H]1COc2cc(Br)ccc2S(=O)(=O)N1Cc1cn(Cc2ccco2)nn1	nt	1	nt	nt	nt	nt	nt
Cc1nn(-c2ccccc2)cc1/C=N/NC(N)=S	-6	0	i	-5	0	nt	nt
C[C@@H](NC(=O)[C@@H]1CCCN1C(=O)[C@@H]1CCCN1C(=O)c1cccc(Cl)c1)c1ccccc1	-6	-2	i	nt	-1	nt	nt
Cc1ccc(OCCCC(=O)Nc2ccc(S(=O)(=O)Nc3cc(C)on3)cc2)cc1	-5	49*	i	-3	0	36*	12*
CC(C)c1ccc(OCCCN2CCC(C(O)(c3ccccc3)c3ccccc3)CC2)cc1	nt	1	nt	nt	nt	nt	nt
CN(C)c1ccc(/C=C(/NC(=O)c2ccccc2)C(=O)N/N=C/c2ccc([N+](=O)[O-])c(O)c2)cc1	4	67*	i	-6	0	62*	26*
C=CCc1cc(/C=C2/NC(=O)N(CC)C2=O)cc(OCC)c1OCc1ccc(C(=O)O)cc1	-5	43*	i	4	-1	41*	10*
O=c1[nH]c(=O)n(C2OC(CO)C(O)C(O)C2O)cc1F (configuration not stated)	nt	0	nt	nt	nt	nt	nt
Cc1ccc(S(=O)(=O)/N=c2\ccc(Cl)cn2C(F)F)cc1	-2	-2	i	0	1	nt	nt
S=C(SCc1nc(-c2ccc(Cl)cc2)no1)N1CCSCC1	nt	1	nt	nt	nt	nt	nt
CCc1nnc(NS(=O)(=O)c2ccc(N=Cc3c(C)[nH]n(-c4ccc(Cl)cc4)c3=O)cc2)s1	10	49*	i	13*	7	84*	59*
CN1C(c2ccccc2)CC2CN(c3ccccc3)C(=O)C21 (configuration not stated)	nt	4	nt	nt	nt	nt	nt
CC(=O)c1cccc(NC(=S)NNC(=O)c2ccc(C)c([N+](=O)[O-])c2)c1	13	41*	i	3	-1	38*	15*
O=c1c(O)cccc2cc(O)c(O)c(O)c12	33	51*	i	-5	5	78*	48*
O=C(c1ccc(F)cc1)C1CCN(CCCn2c(=O)[nH]c3ccccc32)CC1	nt	0	nt	nt	nt	nt	nt
O=C(Nc1ccccc1C(=O)O)/C(=C/c1ccc(Cl)cc1Cl)NC(=O)c1ccco1	-3	52*	i	-2	0	27	6.0*
O=C(N/N=C/c1c(O)n(Cc2ccccc2)c(=O)c2ccccc12)c1cccnc1	19	69*	i	-3	15	64*	25*
Cc1noc(NS(=O)(=O)c2ccc(NC(=O)c3ccccc3NS(=O)(=O)c3ccc(F)cc3)cc2)c1C	-3	68*	i	-3	-2	56*	21*
CCCCCCCC(=O)OCC(O)CO (configuration not stated)	-3	1	i	-2	1	nt	nt
CCN(CC)c1ccc2nc3ccccc3[n+](CC)c2c1	-1	nt	?	-1	23	nt	nt
CN(C(=O)Cc1c(C(=O)O)n(C)c2ccccc12)c1ccc(Cl)cc1	-1	6	i	-2	0	nt	nt
CCN(CC)c1ccc(C(=C2C=CC(=[N+](CC)CC)C=C2)c2ccc(S(=O)(=O)O)cc2S(=O)(=O)[O-])cc1	-5	46*	i	-3	7	58*	18*
SMILES	FAS TE block	rCAG RNA binder	Myeloid diff MLP	NR3A LBD binder	MPTP inh	rCAG bind conf	DNA CAG counter
COc1ccc(S[C@]2(C(=O)N(C)C)CC(=O)N(C(=O)c3ccccc3)[C@@H]2c2ccc(OC)cc2)cc1	nt	6	nt	nt	nt	nt	nt
O=C(O)c1cc(-c2ccc3ccccc3c2)nc2ccc(F)cc12	-1	37*	+	2	-1	19	4
CCOC(=O)c1c(-c2ccc(C)c(C)c2)csc1NC(=O)C1CC=CCC1C(=O)O (configuration not stated)	-7	44*	i	-5	4	58*	19*
O=C(CCN1C(=O)/C(=C\C=C\c2ccccc2)SC1=S)Nc1ccccc1C(=O)O	13	42*	i	2	1	88*	57*
CCOc1cc(Cl)c(CNCCCN2CCOCC2)cc1OC	-6	-6	i	-1	0	nt	nt
Cc1[nH]nc(-c2cccnc2)c1N=NN(C)C	-5	1	nt	2	-1	nt	nt
Cc1ccc(OCC(=O)Nc2nnc(S(=O)(=O)N3CCCCC3)s2)cc1	-7	50*	i	-6	0	41*	18*
CC(=O)c1ccc(NC(=O)Nc2sc(NS(=O)(=O)c3ccccc3)nc2C)cc1	-1	38*	i	-6	0	22	8.2*
Nc1ccc2ccccc2c1C(=O)c1ccccc1	12	1	?	-3	-1	nt	nt
CC1Cc2cc(-c3csc(N)n3)ccc2O1 (configuration not stated)	-1	1	i	0	0	nt	nt
COc1cc(C)ccc1OCCOCCOc1cc(C)c(C)cc1Br	20	-1	i	9	1	nt	nt
O=C(O)/C=C/C(=O)Nc1cccc2cccnc12	-3	12	i	-4	-1	nt	nt
COc1cc(/C=C(\C(=O)O)c2ccc(S(=O)(=O)N3CCCC3)s2)ccc1OCCC(C)C	4	72*	i	0	-1	57*	20*
Clc1ccc(-n2c(Cc3cccs3)nnc2SC/C=C/c2ccccc2)cc1	nt	3	nt	nt	nt	nt	nt
CCCCN1CN2Cc3ccccc3C2CS1(=O)=O (configuration not stated)	nt	2	nt	nt	nt	nt	nt
CN(C(=O)[C@@H](Cc1ccccc1)NC(=O)[C@H]1O[C@@H](n2ccc(=O)[nH]c2=O)[C@H](O)[C@@H]1O)C1CCCCC1	nt	0	nt	nt	nt	nt	nt
FC(F)(F)Oc1cccc(Cn2ccc3ccc(-c4ccc5ccn(Cc6ccccc6)c5c4)cc32)c1	nt	55*	nt	nt	nt	14	8.9*
O=c1[nH]c2ccc(S(=O)(=O)N3CCN(c4ccccc4F)CC3)cc2s1	6	35*	i	1	36	22	5.2*
O=C(O)CC1S/C(=N/N=C/c2ccc(-c3ccc(Cl)c([N+](=O)[O-])c3)o2)NC1=O (configuration not stated)	4	35*	i	-2	-2	19	8.0*
